Screening data deposited in PubChem by National Center for Advancing Translational Sciences (NCATS).
Compounds with a hit are over-represented: about 8.1% of the library has one in this group of screens.
ELG1 repair inh: inhibitors of ELG1-dependent DNA repair in HEK293T cells | HEK293T ELG1-luciferase reporter, luminescence, 16 h; DNA damage induced by 5-fluorouridine | Potency, µM (doses to about 46.1 µM), most hits filed as inhibitors | 2.3% of 330,000 active; note: nearly all actives have a fitted effect of over 55% in size
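Quantitative HTS, concentration-response format. 2,000 cells/well co-treated with 5-fluorouridine and compound, 16 hr in 5% CO2 at 37 °C; ONE-Glo luminescence read after 30 min.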
MCF10A rereplic: DNA re-replication induction in MCF 10a cells. MCF 10A DNA re-replication, Hoechst nuclear intensity, 48 h. Potency, µM (highest dose often 46.1 µM), usual class: activators. 2.9% of 350,000 active. AID 624296; note: nearly all actives have a fitted effect of over 50% in size
SW480 rereplic: inducers of DNA re-replication in SW480 colon cancer cells | SW480 DNA re-replication, Hoechst DNA content imaging, 48 h | 1.8% of 340,000 active | Potency, µM (doses to about 46.1 µM), actives largely listed as activators; note: nearly all actives have a fitted effect of over 55% in size
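SW480 cells exposed to compounds for 48 hr at 37 C, 5% CO2, then Hoechst-stained 40 min. Nuclear DNA content imaged by fluorescence scanning (405 nm excitation, 500-530 nm emission); re-replication scored as increased high-intensity nuclei.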
KB-3-1 cytotox: KB-3-1 parental cell cytotoxicity | Potency, µM (doses to about 46.1 µM), most hits filed as cytotoxic | 1.4% of 400,000 active | KB-3-1 viability, CellTiter-Glo ATP luminescence, 72 h; note: nearly all actives have a fitted effect of over 60% in size
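Multi-concentration cytotoxicity screen in KB-3-1 cells grown in DMEM lacking phenol red with 10% FBS. After 72 h at 37 °C with compound, ATP-dependent luminescence was recorded.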
KB-V1 MDR tox: KB-V1 MDR subline cytotoxicity; KB-V1 MDR cells viability, CellTiter-Glo, 72 h; Potency, µM (top dose mostly 46.1 µM), actives largely listed as cytotoxic; 3.4% of 400,000 active; AID 1347076; note: nearly all actives have a fitted effect of over 60% in size
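Potencies derive from concentration-effect curves fitted to normalized luminescence (CellTiter-Glo) of KB-V1 cells treated for 72 h at 37 degrees C in phenol-red-free DMEM containing 10% FBS.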
Each line names hits and unclear results; the compound was inactive in the other large screens. Calls come from the whole dose curve; as a rule, active = well fitted curve in the direction sought with a large enough effect; inconclusive = small, poorly fitted or top-dose-only effect, or another doubt; inactive = no such curve, though single readings can be large; an effect the other way counts as inactive or inconclusive.

C=CCc1cccc2cc(C(=O)NCc3ccc(C(=O)OCC)o3)c(=O)oc12	none
Cc1ccc2sc(N(CCCN(C)C)C(=O)c3ccc(Br)s3)nc2c1C	ELG1 repair inh inconclusive, MCF10A rereplic 13µM, KB-3-1 cytotox inconclusive, KB-V1 MDR tox inconclusive
CC1Cc2ccccc2N1C(=S)NC1CCCC1 (stereo unspecified)	none
CCN(C1CCCCC1)S(=O)(=O)CCNC(=O)c1ccccc1	KB-V1 MDR tox 4.11µM
CC(C)(C)OC(=O)C[C@H]1C/C=C\C[C@@H](CC(=O)N(CCO)Cc2ccccc2)C(=O)N2CCC[C@H]2COC1=O	ELG1 repair inh 23µM, KB-V1 MDR tox inconclusive
CN1CCN(C(=O)c2cnn(-c3ccccc3)c2NC(=O)c2ccccc2Cl)CC1	none
CCCC1CCc2c(sc(NC(=O)OCC)c2C#N)C1 (stereo unspecified)	ELG1 repair inh inconclusive, MCF10A rereplic inconclusive, SW480 rereplic 10.3µM, KB-3-1 cytotox inconclusive, KB-V1 MDR tox 5.8µM
COc1ccc(C(=O)Nc2nnc(-c3cccs3)s2)cc1	ELG1 repair inh inconclusive, MCF10A rereplic inconclusive, SW480 rereplic inconclusive, KB-3-1 cytotox 5.2µM, KB-V1 MDR tox inconclusive
O=C(Nc1c(F)cccc1F)c1cnc(N2CCN(c3ccccn3)CC2)c2ccccc12	ELG1 repair inh 18.4µM, KB-3-1 cytotox inconclusive, KB-V1 MDR tox 10.3µM
Cc1cccc2cc(CN(Cc3ccco3)C(=O)NC3CCCCC3)c(=O)[nH]c12	ELG1 repair inh 7.31µM, KB-V1 MDR tox 3.66µM
Cc1ccc(C)c(N2CCN(C(=O)CCc3nc(-c4ccccc4)no3)CC2)c1	MCF10A rereplic inconclusive
Cc1ccc(NC(=O)CC(O)(C(F)(F)F)C(F)(F)F)c(Br)c1	none
CN(C)C1=NCCN1CCCC1CCCCC1	MCF10A rereplic inconclusive, SW480 rereplic 23µM
O=[N+]([O-])c1cc(CN2CCCC2)c2cccnc2c1O	KB-3-1 cytotox inconclusive, KB-V1 MDR tox 5.8µM
Cc1cc(=O)c2ccccc2[nH]1	none
O=S(=O)(Nc1ccc(Cc2ccncc2)cc1)c1ccc(Cl)c(Cl)c1	SW480 rereplic inconclusive, KB-3-1 cytotox inconclusive, KB-V1 MDR tox 5.8µM
CCN(CC)S(=O)(=O)c1ccc(/C=C/C(=O)OCC(=O)NCc2cccs2)cc1	ELG1 repair inh inconclusive, MCF10A rereplic inconclusive
Cc1ccc(C(=O)NC(Cc2c[nH]c3ccccc23)C(=O)O)o1 (stereo unspecified)	none
COC(=O)c1onc(-c2c(Cl)cccc2Cl)c1C(=O)OC	none
Cc1cc(=O)oc2cc(NC(=O)C(C)Oc3ccc(F)cc3)ccc12 (stereo unspecified)	none
O=C(NC(=S)Nc1ccc(CN2CCOCC2)cc1)c1ccco1	ELG1 repair inh inconclusive
N#C/C(=N\Nc1ccccc1Cl)C(=O)c1ccccc1	KB-3-1 cytotox 14.6µM, KB-V1 MDR tox inconclusive
CC(C)CC(C(=O)OCC(=O)N1CCN(c2ccccc2)CC1)N1C(=O)c2ccccc2C1=O (stereo unspecified)	KB-V1 MDR tox 16µM (no result: ELG1 repair inh)
Cc1cc(C)n(C(=O)/C(C#N)=N\Nc2ccccc2[N+](=O)[O-])n1	none
O=C(c1cccc2ccccc12)C1CCCN(C(=O)c2ccc(N3CCOCC3)cc2)C1 (stereo unspecified)	ELG1 repair inh 16µM, SW480 rereplic inconclusive, KB-V1 MDR tox inconclusive
COc1cccc(CCNC(=O)CC2C(=O)NCCN2CC(C)(C)C)c1 (stereo unspecified)	none
Cc1c(C(=O)NCc2ccco2)sc(=O)n1Cc1ccc(S(C)(=O)=O)cc1	none (no result: ELG1 repair inh, MCF10A rereplic, SW480 rereplic)
CC(=O)c1ccc2noc(-c3ccc(Cl)cc3)c2c1	MCF10A rereplic inconclusive, SW480 rereplic 16µM
CC(=O)c1ccc(NC(=O)CCSc2nc(-c3ccco3)cc(C(F)(F)F)n2)cc1	none (no result: ELG1 repair inh, MCF10A rereplic, SW480 rereplic)
Cc1cccc(NC(=O)CN2C(=O)C3CC=CCC3C2=O)c1C (stereo unspecified)	none (no result: ELG1 repair inh, MCF10A rereplic, SW480 rereplic)
O=C(N1CCCCC1)C12CC3CC(CC(C3)C1)C2	none
CCOc1ccc(NC(=S)NC23CC4CC(CC(C4)C2)C3)cc1	none
Cc1cc2cc(C)c3nnc(SCC(=O)NCc4ccc5c(c4)OCO5)n3c2cc1C	KB-V1 MDR tox inconclusive
O=C(N/N=C\c1cccs1)c1ccccc1-n1cccc1	none
COc1ccc(-c2ccc3c(N)c(C(=O)c4cccc(OC)c4)sc3n2)cc1	ELG1 repair inh inconclusive, MCF10A rereplic 20.6µM, SW480 rereplic inconclusive, KB-3-1 cytotox inconclusive
C/C=C(/C)C(=O)O[C@@H]1c2c(ccc3ccc(=O)oc23)O[C@@H]1C(C)(C)OC(=O)/C(C)=C\C	ELG1 repair inh inconclusive, MCF10A rereplic inconclusive, KB-3-1 cytotox inconclusive, KB-V1 MDR tox 6.5µM
CCCCN(CC)CCCNC(=O)c1cc2c(=O)n(CC)c3ccccc3c2s1	ELG1 repair inh inconclusive, MCF10A rereplic inconclusive, SW480 rereplic inconclusive, KB-3-1 cytotox inconclusive
Cc1ccc2cc(-c3noc(C(C)(C)C)n3)c(=O)[nH]c2c1	KB-V1 MDR tox 18.4µM
COc1ccc(-c2cc(-c3ccccc3)nc(N)n2)c(O)c1	KB-3-1 cytotox inconclusive, KB-V1 MDR tox 21µM (no result: ELG1 repair inh)
COc1ccc(CCNC(=O)CSCc2ccc(Cl)cc2)cc1OC	KB-V1 MDR tox 6.51µM
Cc1cc(C)n(-c2nc3ccccc3c3nc(C)nn23)n1	none
Cc1ccc2[nH]c(=O)c(CN(Cc3ccc4c(c3)OCO4)Cc3nnnn3C3CCCC3)cc2c1	MCF10A rereplic inconclusive, SW480 rereplic inconclusive, KB-V1 MDR tox 18.4µM (no result: ELG1 repair inh)
CC1CCCCC1NS(=O)(=O)c1ccc(S(=O)(=O)NCc2ccncc2)cc1 (stereo unspecified)	ELG1 repair inh inconclusive, KB-V1 MDR tox 16.4µM
CC(C)OC(=O)C(CC(=O)O)N1CCOCC1 (stereo unspecified)	KB-V1 MDR tox inconclusive
Cn1c(=O)[nH]c(=O)c2c1nc(N1CCNCC1)n2Cc1ccccc1Cl	MCF10A rereplic 2.91µM
O=C(NC1CCCC1)C1CCC(CNS(=O)(=O)c2ccc(F)cc2)CC1 (stereo unspecified)	SW480 rereplic inconclusive
COc1ccc(-n2cc(-c3ccccc3)c3c(N4CCOCC4)ncnc32)cc1	ELG1 repair inh inconclusive, KB-V1 MDR tox 16.4µM
COc1ccc(-c2noc(-c3ccccc3OCC(=O)Nc3ccc(C(C)=O)cc3)n2)cc1	none (no result: ELG1 repair inh, MCF10A rereplic, SW480 rereplic)
CCN(CC)CC#CC(O)(c1ccccc1)c1ccccc1	ELG1 repair inh inconclusive, MCF10A rereplic inconclusive, KB-V1 MDR tox inconclusive
CCN(c1ccccc1)S(=O)(=O)c1ccc(N)c(OC)c1	ELG1 repair inh inconclusive, MCF10A rereplic 18µM, SW480 rereplic 11µM, KB-3-1 cytotox 16µM, KB-V1 MDR tox 23µM
CCN1CCc2c(sc(NC(=O)c3ccc(S(=O)(=O)N(C)C4CCCCC4)cc3)c2C(N)=O)C1	none (no result: ELG1 repair inh, MCF10A rereplic, SW480 rereplic)
